# Reference: PubChem BioAssay AID1159580 (chemical genetic matrix, 2015)
# “And” between values parts separate entries of the source, which are not always exact repeats. Equal entries are not always repeated. In all, about 5,500 compounds went through this assay and about 2,000 (36%) were called active. Inconclusive results (about 18%) are left out. Some of the results follow. A number with no mark means an inactive call. Cut-off read from the data, not from the text of the source: active = normalized growth mostly below about 0.91 (no sharp cut-off); inconclusive = no clear call, values can overlap the other calls; inactive = mostly above about 0.92.
# Assay: chemical genetic growth profiling, strain panel (AID 1159580);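 note: tested at 20 µM; growth read once vehicle control cultures reached saturation at 30 °C; 1 = growth at the plate median or of vehicle wells; lower values mean less growth of the strain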
# Conditions: S. cerevisiae deletion strains, growth OD
compound,measurement,setting,value
COc1cc2c(cc1OC)[C@@H]1C(=O)c3ccc4c(c3O[C@@H]1CO2)CC(C(C)C)O4 (some centres not stated),normalized growth,"locus YAL021C, strain ccr4, active compounds read low",0.989
same,normalized growth,"locus YAL026C, strain drs2, active compounds read low",0.969
same,normalized growth,"locus YAL030W, strain snc1, active compounds read low",0.998
same,normalized growth,"locus YBL061C, strain skt5, active compounds read low",1
same,normalized growth,"locus YBR009C, strain hhf1, active compounds read low",0.938
same,normalized growth,"locus YBR021W, strain FUR4, active compounds read low",0.993
same,normalized growth,"locus YBR023C, strain chs3, active compounds read low",0.981
same,normalized growth,"locus YBR171W, strain sec66, active compounds read low",0.974
same,normalized growth,"locus YBR229C, strain ROT2, active compounds read low",0.994
same,normalized growth,"locus YBR231C, strain swc5, active compounds read low",0.932
same,normalized growth,"locus YBR279W, strain paf1, active compounds read low",0.982
same,normalized growth,"locus YCL011C, strain gbp2, active compounds read low",0.991
same,normalized growth,"locus YCL016C, strain dcc1, active compounds read low",0.984
same,normalized growth,"locus YCL029C, strain bik1, active compounds read low",1.02
same,normalized growth,"locus YCL061C, strain MRC1, active compounds read low",0.96
same,normalized growth,"locus YCL069W, strain vba3, active compounds read low",0.99
same,normalized growth,"locus YCR088W, strain abp1, active compounds read low",0.99
same,normalized growth,"locus YDL005C, strain med2, active compounds read low",0.978
same,normalized growth,"locus YDL035C, strain GPR1, active compounds read low",0.972
same,normalized growth,"locus YDL040C, strain nat1, active compounds read low",0.985
same,normalized growth,"locus YDL074C, strain BRE1, active compounds read low",0.952
same,normalized growth,"locus YDL101C, strain DUN1, active compounds read low",0.982
same,normalized growth,"locus YDL185W, strain tfp1, active compounds read low",1.01
same,normalized growth,"locus YDL192W, strain arf1, active compounds read low",1.01
same,normalized growth,"locus YDR001C, strain nth1, active compounds read low",0.987
same,normalized growth,"locus YDR069C, strain doa4, active compounds read low",1
same,normalized growth,"locus YDR101C, strain arx1, active compounds read low",0.998
same,normalized growth,"locus YDR137W, strain rgp1, active compounds read low",0.89
same,normalized growth,"locus YDR150W, strain NUM1, active compounds read low",1.01
same,normalized growth,"locus YDR159W, strain sac3, active compounds read low",0.957
same,normalized growth,"locus YDR162C, strain NBP2, active compounds read low",0.941
same,normalized growth,"locus YDR195W, strain ref2",0.982
same,normalized growth,"locus YDR297W, strain sur2, active compounds read low",0.972
same,normalized growth,"locus YDR318W, strain mcm21, active compounds read low",1
same,normalized growth,"locus YDR334W, strain swr1, active compounds read low",0.99
same,normalized growth,"locus YDR335W, strain msn5, active compounds read low",1.01
same,normalized growth,"locus YDR388W, active compounds read low",1.01
same,normalized growth,"locus YDR392W, strain spt3, active compounds read low",0.707 (active)
same,normalized growth,"locus YDR502C, strain sam2, active compounds read low",0.998
same,normalized growth,"locus YEL003W, strain gim4, active compounds read low",0.959
same,normalized growth,"locus YEL037C, strain rad23, active compounds read low",0.999
same,normalized growth,"locus YEL061C, strain CIN8 (second series), active compounds read low",0.99
same,normalized growth,"locus YEL061C, strain CIN8, active compounds read low",1
same,normalized growth,"locus YER015W, strain faa2, active compounds read low",0.965
same,normalized growth,"locus YER016W, strain bim1, active compounds read low",0.984
same,normalized growth,"locus YER110C, active compounds read low",1.01
same,normalized growth,"locus YER111C, strain swi4, active compounds read low",1.01
same,normalized growth,"locus YER155C, strain BEM2 (second series), active compounds read low",0.931
same,normalized growth,"locus YER155C, strain BEM2, active compounds read low",1
same,normalized growth,"locus YER167W, strain BCK2, active compounds read low",1
same,normalized growth,"locus YFR010W, strain ubp6, active compounds read low",0.98
same,normalized growth,"locus YGL078C, strain dbp3, active compounds read low",1.01
same,normalized growth,"locus YGL086W, strain mad1, active compounds read low",0.985
same,normalized growth,"locus YGL167C, strain pmr1, active compounds read low",0.987
same,normalized growth,"locus YGL173C, strain kem1, active compounds read low",0.977
same,normalized growth,"locus YGL227W, strain vid30, active compounds read low",0.975
same,normalized growth,"locus YGL240W, strain doc1, active compounds read low",0.956
same,normalized growth,"locus YGL248W, strain PDE1, active compounds read low",0.979
same,normalized growth,"locus YGL253W, strain hxk2, active compounds read low",0.96
same,normalized growth,"locus YGR135W, strain pre9, active compounds read low",1.02
same,normalized growth,"locus YGR252W, strain gcn5, active compounds read low",0.895
same,normalized growth,"locus YHR013C, strain ard1, active compounds read low",0.998
same,normalized growth,"locus YHR027C, strain rpn1, active compounds read low",0.993
same,normalized growth,"locus YHR030C, strain SLT2, active compounds read low",1.01 and 1.04
same,normalized growth,"locus YHR079C, strain IRE1 (second series), active compounds read low",1.01
same,normalized growth,"locus YHR079C, strain IRE1, active compounds read low",1.07
same,normalized growth,"locus YHR094C, strain hxt1, active compounds read low",1.01
same,normalized growth,"locus YHR129C, strain ARP1, active compounds read low",0.998
same,normalized growth,"locus YHR142W, strain chs7, active compounds read low",0.986
same,normalized growth,"locus YHR200W, strain rpn10, active compounds read low",1.02
same,normalized growth,"locus YIL066C, strain RNR3, active compounds read low",0.945
same,normalized growth,"locus YIL073C, strain SPO22, active compounds read low",1.03
same,normalized growth,"locus YIL125W, strain kgd1, active compounds read low",0.989
same,normalized growth,"locus YIR030C, strain dcg1, active compounds read low",1
same,normalized growth,"locus YJL092W, strain hpr5, active compounds read low",0.994
same,normalized growth,"locus YJL095W, strain BCK1 (second series), active compounds read low",0.98
same,normalized growth,"locus YJL095W, strain BCK1, active compounds read low",0.944 and 1.04
same,normalized growth,"locus YJL115W, strain asf1, active compounds read low",0.987
same,normalized growth,"locus YJL129C, strain trk1, active compounds read low",0.92
same,normalized growth,"locus YJL134W, strain LCB3, active compounds read low",1.01
same,normalized growth,"locus YJL154C, strain vps35, active compounds read low",0.993
same,normalized growth,"locus YJL164C, strain tpk1, active compounds read low",0.981
same,normalized growth,"locus YJL166W, strain qcr8, active compounds read low",0.934
same,normalized growth,"locus YJL168C, strain set2, active compounds read low",1.01
same,normalized growth,"locus YJL187C, strain SWE1 (second series), active compounds read low",0.981
same,normalized growth,"locus YJR043C, strain POL32, active compounds read low",0.976
same,normalized growth,"locus YJR066W, strain TOR1, active compounds read low",0.987
